Source: the supplement of paper PMC12350171
Counter-ions that a name gives are not always drawn. Values without a mark were called inactive.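 Rule for the calls: active = AUC significantly below DMSO controls by Student t-fit with adjusted P under 0.01; inactive = not significantly reduced.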

What follows are compounds tested on Haemophilus parainfluenzae (assay: growth AUC normalised to DMSO control (fraction of control); higher = less growth inhibition, active = hit call of the paper). Conditions: 20 µM.
How it was run: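 After two anaerobic passages, pathogens were added at a starting OD578 of 0.01 to pre-reduced mGAM plates holding compound at 20 μM with 1% DMSO; hemin and NAD were supplemented for Haemophilus parainfluenzae. Sealed with breathable membranes, plates were read at OD578 hourly for 24 h, in three biological replicates. The trapezoidal rule, applied up to the exponential-to-stationary transition, gave the growth-curve AUC, which was normalised to DMSO controls on the same plate.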

Row | SMILES | growth AUC normalised to DMSO control
1 | NC(=O)NC1NC(=O)NC1=O (configuration not stated) [Allantoin] | 0.974
2 | Cc1c(-c2ccccc2)oc2c(C(=O)OCCN3CCCCC3)cccc2c1=O [Flavoxate hydrochloride] | 1.2
3 | CCC(=O)[C@@]1(C)[C@H](C)C[C@H]2[C@@H]3CCC4=CC(=O)C=C[C@]4(C)[C@H]3[C@@H](O)C[C@@]21C [Rimexolone] | 0.998
4 | COc1cccc2c1C(=O)c1c(O)c3c(c(O)c1C2=O)C[C@@](O)(C(C)=O)C[C@@H]3O[C@H]1C[C@H](N)[C@H](O)[C@H](C)O1 [Daunorubicin hydrochloride] | 0.997
5 | CCCCC[C@H](O)/C=C/[C@H]1[C@H](O)CC(=O)[C@@H]1CCCCCCC(=O)O [Alprostadil] | 0.903
6 | O=C(O)c1cccnc1 [Niacin] | 1.07
7 | O=c1[nH]cc(F)c(=O)[nH]1 [5-fluorouracil] | 0.654 (active)
8 | CCN(CC)C(=S)SSC(=S)N(CC)CC [Disulfiram] | 0.979
9 | COc1ccc(CN(CCN(C)C)c2ccccn2)cc1 [Pyrilamine maleate] | 0.99
10 | C=CC1=C(C(=O)O)N2C(=O)[C@@H](NC(=O)/C(=N\O)c3csc(N)n3)[C@H]2SC1 [Cefdinir] | 0.176 (active)
11 | CCc1c(C)[nH]c2c1C(=O)C(CN1CCOCC1)CC2 (configuration not stated) [Molindone hydrochloride] | 1.01
12 | CC(C)(Oc1ccc(C2CC2(Cl)Cl)cc1)C(=O)O (configuration not stated) [Ciprofibrate] | 1.01
